The campaign covered roughly 310,000 compounds. About 14,000 (4.5%) showed an effect of 50% or more. The effect is printed as a negative number. The sample holds strong results, similar compounds and a random draw of the others, so the mix is not that of the screen.
What follows are compounds tested against human ether-à-go-go-related gene (hERG) potassium channel (human, UniProt Q12809) (assay: primary screen, population patch clamp on CHO cells stably expressing hERG; higher = less effect of the substance).
Chain of human ether-à-go-go-related gene (hERG) potassium channel (Q12809 whole entry, looked up): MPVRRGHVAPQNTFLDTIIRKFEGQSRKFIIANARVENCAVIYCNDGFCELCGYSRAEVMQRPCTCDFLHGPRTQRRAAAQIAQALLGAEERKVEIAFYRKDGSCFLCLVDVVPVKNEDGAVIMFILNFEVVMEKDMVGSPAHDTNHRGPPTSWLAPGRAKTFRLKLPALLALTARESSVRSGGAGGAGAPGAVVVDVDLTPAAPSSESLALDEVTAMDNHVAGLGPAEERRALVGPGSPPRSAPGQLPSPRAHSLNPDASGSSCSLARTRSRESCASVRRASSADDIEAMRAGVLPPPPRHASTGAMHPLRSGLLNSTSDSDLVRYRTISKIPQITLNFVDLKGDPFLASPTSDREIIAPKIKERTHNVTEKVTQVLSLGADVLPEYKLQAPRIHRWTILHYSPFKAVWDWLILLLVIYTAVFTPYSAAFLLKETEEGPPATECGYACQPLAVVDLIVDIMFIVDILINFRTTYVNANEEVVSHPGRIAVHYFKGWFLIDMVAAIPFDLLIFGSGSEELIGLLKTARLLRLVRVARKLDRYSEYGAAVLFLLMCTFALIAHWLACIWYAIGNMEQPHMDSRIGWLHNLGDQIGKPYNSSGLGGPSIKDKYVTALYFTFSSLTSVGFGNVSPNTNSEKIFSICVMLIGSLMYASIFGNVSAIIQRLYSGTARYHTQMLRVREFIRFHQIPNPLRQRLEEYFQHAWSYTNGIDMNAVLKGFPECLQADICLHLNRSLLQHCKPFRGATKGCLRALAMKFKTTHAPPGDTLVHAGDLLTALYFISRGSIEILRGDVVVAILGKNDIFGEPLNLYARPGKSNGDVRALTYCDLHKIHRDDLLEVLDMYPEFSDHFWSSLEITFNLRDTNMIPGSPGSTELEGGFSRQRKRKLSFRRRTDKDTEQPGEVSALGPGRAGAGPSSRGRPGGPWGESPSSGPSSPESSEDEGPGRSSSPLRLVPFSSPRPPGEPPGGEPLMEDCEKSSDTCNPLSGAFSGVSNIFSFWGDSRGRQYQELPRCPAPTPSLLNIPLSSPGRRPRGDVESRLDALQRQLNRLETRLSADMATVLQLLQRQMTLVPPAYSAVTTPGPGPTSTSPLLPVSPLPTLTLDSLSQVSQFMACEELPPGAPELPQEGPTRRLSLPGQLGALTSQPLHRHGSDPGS
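Also: peak tail current of the secondary pulse compared with the same well before compound.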

SMILES | hERG current change (%, negative = inhibition) at 10uM
COc1ccc([N+](=O)[O-])cc1NCc1cccc([N+](=O)[O-])c1 | -62.6%
Cl.Nc1ccc2c(c1)oc1ccccc12 | 4.15%
CCN(CC(=O)NCc1cccs1)C(=O)c1cccc(S(=O)(=O)NC)c1 | -12.2%
COc1ccccc1NC(=O)Cn1cnc2c1c(=O)n(C)c(=O)n2C | 17.9%
CC(C)(C)NC(=O)C(=O)NNC(=O)COc1ccc(Br)cc1 | 5.23%
CCOc1ccc(/C=N/OCC(=O)NCc2cccs2)cc1 | -11.6%
O=C(CCN1C(=O)/C(=C/c2ccco2)SC1=S)Nc1ccc(C(=O)O)c(O)c1 | 25.1%
COc1cc(CN(CCN(C)C)Cc2ccccc2)ccc1OCc1ccccc1.O=C(O)C(=O)O | -31%
Cc1ccc(S(=O)(=O)N(CC(=O)N2CCOCC2)C2CCCCC2)cc1 | -23.3%
Cc1cccc(Cn2c(N3CCc4ccccc4C3)nc3c2c(=O)[nH]c(=O)n3C)c1 | -4.89%
COc1cccc(/C=N/NC(=O)CNC(=O)c2ccc(S(=O)(=O)N3CCOCC3)cc2)c1OC | -4.96%
COc1ccccc1C(=O)Nc1c(C(=O)N(CCN(C)C)Cc2ccco2)oc2ccccc12 | -82.7%
COc1ccc(C(=O)c2coc3ccc(O)c(CN4CCCC4)c23)cc1 | -73.4%
O=C(CCS(=O)(=O)Cc1ccccc1)N1CCN(c2ccccc2)CC1 | -7.79%
O=C(O)/C(=C/c1cccnc1)NC(=O)c1ccccc1 | 20.3%
COC(=O)Cn1c2ccc(C)cc2c2nc(C)sc21 | -7.39%
CC(C)(Oc1ccc(Cl)cc1)C(=O)NC1CCCCC1 | 0.43%
CCC(C)N(CC(=O)NCc1ccc(OC)cc1)C(=O)c1csnn1 (centres unmarked) | -18.3%
COC(=O)C1(C)NC(c2ccc(Cl)cc2)C2C(=O)N(c3ccccc3)C(=O)C21 (centres unmarked) | -3.27%
CC1(c2ccccc2)NC(=O)N(CC(=O)Nc2ccccc2C(=O)N2CCCCC2)C1=O (centres unmarked) | 19.7%
CCOC(=O)C1=C(CN2CCN(C(=O)OCC)CC2)NC(=O)NC1c1ccc2c(c1)OCO2 (centres unmarked) | -18.4%
CCOc1ccc(C(=O)NCCCCNC(=O)c2ccc(OCC)cc2)cc1 | 21.8%

SMILES | hERG current change (%, negative = inhibition) at 10uM
CCOC(=O)c1cc(C(=O)Nc2sc3c(c2C#N)CCCC3)nn1C | 12.4%
Clc1ccc(CSc2nnc(-c3ccncc3)o2)cc1 | -11.5%
CCCCN(CCCC)CCNC(=O)CN1C(=O)COc2ccc(S(=O)(=O)N3CCC(C)CC3)cc21 | -66.5%
c1ccc(CCc2nn3c(-c4ccncc4)nnc3s2)cc1 | -53.9%
c1ccc(CN2CCN(C(c3ccccc3)c3nnnn3Cc3ccccc3)CC2)cc1 (centres unmarked) | -64.7%
CC(NCC(O)COCCC12CC3CC(CC(C3)C1)C2)c1ccccc1.Cl (centres unmarked) | -53.8%
CC1SC2(CN3CCC2CC3)NC1=O (centres unmarked) | 18%
COc1ccc(C(CNC(=O)c2ccccc2C)N2CCCC2)cc1 (centres unmarked) | -16.2%
O=[N+]([O-])c1ccc(N2CCN(S(=O)(=O)c3ccccc3)CC2)cc1 | -46.9%
CN1CCC(=NNC(=O)c2cc(-c3ccc(Cl)cc3)n[nH]2)CC1 | -16.4%
Cc1ccc(C)c(Nc2cc(C)nc3ccccc23)c1 | -49.5%
CCOC(=O)c1c(NC(=S)Nc2ccccc2)sc2c1CCN(CC)C2 | -81.5%
O=C(c1ccc(F)cc1)N1CCC(n2nnc3ccccc32)CC1 | -33.3%
O=C(Nc1ccnn1C1CCN(Cc2cc(Cl)ccc2O)CC1)C1CC1 | -55%
CCOc1ccc(N(CC(=O)Nc2ccc(OC)cc2)S(C)(=O)=O)cc1 | 3.39%
N/C(Cc1ccc([N+](=O)[O-])cc1)=N\OC(=O)c1ccc([N+](=O)[O-])cc1 | -57.6%
O=C(NCCCn1ccnc1)/C(=C\c1ccccc1Cl)NC(=O)c1ccccc1 | -41.2%
CC1=NNC(=O)C1CCC(=O)N/N=C\c1ccccc1[N+](=O)[O-] (centres unmarked) | 0.38%
COc1ccccc1C(=O)NCCC(=O)N1CCCCCCC1 | 4.61%
Cc1nc(CCNC(=O)COc2ccccc2)cs1 | 17.2%
CSc1ncc(F)c(N(CCO)CCO)n1 | 10.5%
CCOCCCNC(=O)Cn1cnc2c(cnn2-c2ccc(C)c(C)c2)c1=O | 3.91%

— PMC4336329 (PLoS ONE, 2015)
